This is part of a sample that, as a whole, favours compounds with a hit. Of some 83,000 tested, about 20% had one in any assay.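 Assay: single dose, 48 h. Readout: percent growth (0 = no net growth; negative = cell death). Active: <10.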 Unmarked numbers belong to inactive results. The source made the active and inactive calls.

Test systems include SR leukemia; RPMI-8226 leukemia; OVCAR-8 ovarian; OVCAR-5 ovarian; OVCAR-4 ovarian; SK-OV-3 ovarian; IGROV1 ovarian; OVCAR-3 ovarian; HS 578T breast; NCI/ADR-RES ovarian.
Common to all, as to test: NCI-60 one-dose screen, 48 h (100 = growth as untreated, 0 = no growth, -100 = all killed)
What all share (conditions): 10 µM unless noted

Turning to `CC1(C)CC[C@]23CC[C@]4(C)[C@H](CC[C@@H]5[C@@]6(C)CCCNC(C)(C)[C@@H]6CC[C@]54C)[C@H]2[C@H]1OC3`, the growth is -30.2% (active) in the test on SR leukemia; -29.7% (active) with RPMI-8226 leukemia; -45.6% (active) in the test with OVCAR-8 ovarian; 8.55% (active) in the test on OVCAR-5 ovarian; -51.2% (active) with OVCAR-4 ovarian; 75.8% with SK-OV-3 ovarian. Moreover, the growth in the test on IGROV1 ovarian is -58.7% (active); in the test with OVCAR-3 ovarian, -31.2% (active); in the test with HS 578T breast it was -9.12% (active); with NCI/ADR-RES ovarian, -19.6% (active).
Consider `C=C1C(=O)O[C@H]2[C@H]1CC/C(COC(=O)NCc1c[nH]c3ccc(Br)cc13)=C\CC[C@@]1(C)O[C@@H]21`, for which the growth with SR leukemia was 7.54% (active); in the test on RPMI-8226 leukemia, -29.2% (active); in the test with OVCAR-8 ovarian it was -41.7% (active); with OVCAR-5 ovarian, -20.7% (active); in the test with OVCAR-4 ovarian, 4.97% (active); in the test on SK-OV-3 ovarian, 86.9%. Moreover, the growth in the test on IGROV1 ovarian is -46.8% (active); in the test with OVCAR-3 ovarian it was -87.5% (active); with HS 578T breast, 34.3%; in the test on NCI/ADR-RES ovarian, 43.5%.
For the molecule `O=C(/C(=C\c1ccc([N+](=O)[O-])cc1)S(=O)Cc1ccc(Cl)cc1)c1ccc(Cl)cc1` (stereo not given), the growth in the test with SR leukemia was 15%; with RPMI-8226 leukemia it was 1.3% (active); in the test with OVCAR-8 ovarian, 73.6%; in the test with OVCAR-5 ovarian, 73.6%; with OVCAR-4 ovarian, 81.1%; with SK-OV-3 ovarian it was 105%. The growth with IGROV1 ovarian was 62.7%; with OVCAR-3 ovarian, 73.7%; in the test with HS 578T breast it was 85.1%; in the test on NCI/ADR-RES ovarian, 71.7%.
As for `CC(C)(C)c1ccc(NS(=O)(=O)c2ccc3nc(NC(=O)c4cnccn4)[nH]c3c2)cc1`, the growth with SR leukemia was 4.26% (active); in the test on RPMI-8226 leukemia, 24.3%; in the test with OVCAR-8 ovarian, 45.6%; in the test with OVCAR-5 ovarian it was 57%; in the test on OVCAR-4 ovarian, 37%; in the test with SK-OV-3 ovarian, 53.5%. The growth in the test on IGROV1 ovarian was 37.4%; in the test on OVCAR-3 ovarian it was -12.3% (active); in the test with HS 578T breast, -1.91% (active); with NCI/ADR-RES ovarian it was 30.6%.
`O=S(=O)(Nc1ccc(-n2cnc3cc(-c4ccc(O)cc4)ccc32)cc1)c1ccccc1`: the growth in the test on SR leukemia is 78%; in the test on RPMI-8226 leukemia, 69.1%; with OVCAR-8 ovarian, 84.4%; with OVCAR-5 ovarian it was 111%; in the test on OVCAR-4 ovarian, 74.1%; in the test on SK-OV-3 ovarian it was 127%. The growth in the test with IGROV1 ovarian is 91.4%; with OVCAR-3 ovarian, 95.8%; in the test with HS 578T breast it was 97.3%; with NCI/ADR-RES ovarian, 91.9%.
In the case of `COc1cc2c(c(OC)c1OC)-c1ccc(NNC(=S)N(Cc3cccc(C[N+](Cc4cccc(CNC56CC7CC(CC(C7)C5)C6)c4)(Cc4cccc(CNC56CC7CC(CC(C7)C5)C6)c4)Cc4cccc(CN(C(=S)NNc5ccc6c(cc5=O)[C@@H](NC(C)=O)CCc5cc(OC)c(OC)c(OC)c5-6)C56CC7CC(CC(C7)C5)C6)c4)c3)C34CC5CC(CC(C5)C3)C4)c(=O)cc1[C@@H](NC(C)=O)CC2` (stereo not given in full), the growth was -49.9% (active) in the test with SR leukemia; -46.6% (active) in the test with RPMI-8226 leukemia; 16.1% in the test with OVCAR-8 ovarian; 37% in the test on OVCAR-5 ovarian; 29.3% in the test with OVCAR-4 ovarian; 37% in the test on SK-OV-3 ovarian. Also, the growth with IGROV1 ovarian is 10.6%; with OVCAR-3 ovarian it was 20.7%; with HS 578T breast, 7.62% (active); in the test on NCI/ADR-RES ovarian, 76.3%.
On to `Cc1cc2nc3c4cc([N+](=O)[O-])ccc4n(CCN(C)C)c3nc2cc1C`, for which the growth with SR leukemia was -16.7% (active); with RPMI-8226 leukemia, -36.4% (active); with OVCAR-8 ovarian it was 8.77% (active); with OVCAR-5 ovarian, -8.87% (active); with OVCAR-4 ovarian, 9.25% (active); with SK-OV-3 ovarian, 8.97% (active). Moreover, the growth in the test with IGROV1 ovarian was -33.6% (active); in the test with OVCAR-3 ovarian, -8.29% (active); with HS 578T breast, 20.7%; in the test on NCI/ADR-RES ovarian, -13.4% (active).
Consider `NC(=O)CSSCC(N)=O`, for which the growth with SR leukemia was 85.2%; with RPMI-8226 leukemia, 91.4%; in the test on OVCAR-8 ovarian it was 101%; in the test on OVCAR-5 ovarian, 105%; with OVCAR-4 ovarian it was 111%; with SK-OV-3 ovarian, 109%. Further, the growth with IGROV1 ovarian is 97.8%; in the test on OVCAR-3 ovarian it was 114%; in the test on HS 578T breast it was 97.6%; in the test with NCI/ADR-RES ovarian it was 105%.
Consider `C=C(C)[C@@H]1CC[C@]2(C(=O)N3CCN(C)CC3)CC[C@]3(C)[C@H](CC[C@@H]4[C@@]5(C)C/C(=C/c6cccnc6)C(=O)C(C)(C)[C@@H]5CC[C@]43C)[C@@H]12`, for which the growth was 19.9% with SR leukemia; 21.2% in the test with RPMI-8226 leukemia; 56.2% with OVCAR-8 ovarian; 100% in the test on OVCAR-5 ovarian; 49.2% in the test on OVCAR-4 ovarian; 83.8% in the test with SK-OV-3 ovarian. For the same molecule, the growth is 96% in the test with IGROV1 ovarian, 57.5% in the test with OVCAR-3 ovarian, 76.4% in the test on HS 578T breast and 64.2% in the test with NCI/ADR-RES ovarian.
As to `Nc1nc(Nc2ccccc2SSc2ccccc2Nc2nc(N)nc(-c3cccs3)n2)nc(-c2ccsc2)n1`, the growth is 31.3% with SR leukemia; 71.9% in the test on RPMI-8226 leukemia; 76.9% in the test on OVCAR-8 ovarian; 118% in the test on OVCAR-5 ovarian; 70.4% in the test with OVCAR-4 ovarian; 110% with SK-OV-3 ovarian. For the same molecule, the growth in the test with IGROV1 ovarian was 58.9%; with OVCAR-3 ovarian it was 90.4%; in the test on HS 578T breast it was 93.3%; in the test on NCI/ADR-RES ovarian it was 4.43% (active).
As for `CC1=C(C(=O)/C=C/c2c[nH]c3ccccc23)C(c2ccccc2)NC(=S)N1` (stereo not given), the growth in the test with SR leukemia is 88.8%; in the test with RPMI-8226 leukemia, 101%; with OVCAR-8 ovarian, 101%; in the test on OVCAR-5 ovarian it was 96.7%; with OVCAR-4 ovarian, 101%; in the test on SK-OV-3 ovarian, 95.4%. The growth in the test on IGROV1 ovarian was 76.8%; in the test with OVCAR-3 ovarian, 98.5%; with HS 578T breast, 95.9%; in the test with NCI/ADR-RES ovarian, 97.1%.
Consider `CN1CCC(=C(c2ccccc2)c2ccccc2)C(c2ccccc2)C1` (stereo not given), for which the growth is 96.5% with SR leukemia; 103% in the test on RPMI-8226 leukemia; 99.3% in the test on OVCAR-8 ovarian; 90% in the test with OVCAR-5 ovarian; 104% with OVCAR-4 ovarian; 115% in the test with SK-OV-3 ovarian. The growth in the test with IGROV1 ovarian was 81.7%; with OVCAR-3 ovarian, 113%; in the test with HS 578T breast, 103%; with NCI/ADR-RES ovarian, 83.4%.
Consider `O=C(CCN1CCCC1)Nc1ccc2c(NCCCc3ccccc3)c3ccccc3nc2c1`, for which the growth in the test on SR leukemia was -22.3% (active); in the test on RPMI-8226 leukemia, -36.6% (active); in the test on OVCAR-8 ovarian it was 9.97% (active); with OVCAR-5 ovarian it was 32.1%; in the test with OVCAR-4 ovarian, -18.6% (active); with SK-OV-3 ovarian, 13%. Besides, the growth with IGROV1 ovarian was 11.7%; in the test with OVCAR-3 ovarian, -70.7% (active); in the test with HS 578T breast, 27.4%; in the test on NCI/ADR-RES ovarian, 91.2%.

Source of the values: PubChem BioAssay (NCI).
